Hit rate of the full screen: of about 50,000 compounds, about 800 (1.6%) showed an effect of 50% or more. This excerpt belongs to a sample that is enriched for strong results.

Sequence of Bcl-2-like protein 10 (Homo sapiens) (Q9HD36 whole entry, looked up): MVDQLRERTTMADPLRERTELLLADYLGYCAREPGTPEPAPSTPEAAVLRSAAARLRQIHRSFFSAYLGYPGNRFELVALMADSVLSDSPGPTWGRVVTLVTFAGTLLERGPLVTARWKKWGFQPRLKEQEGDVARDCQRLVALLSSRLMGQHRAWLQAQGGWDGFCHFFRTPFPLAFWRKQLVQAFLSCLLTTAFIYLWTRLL

The experiment has as its target Bcl-2-like protein 10 (Homo sapiens) (UniProt Q9HD36). Description: TR3 peptide-Bcl-B binding displacers, biochemical primary FP assay, phenotype converters (AID 1240).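 Also: 0% = Bcl-B with tracer peptide and DMSO and 100% = tracer peptide lacking Bcl-B.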 To be noted: GST-Bcl-B / FITC-TR3 peptide fluorescence polarization; stronger effect = higher value; compound at 3.75 mg/L. A general note: Fluorescence polarisation rises when a labelled molecule tumbles more slowly, as on binding a larger partner.
Turning to `O=C(COc1ccc([N+](=O)[O-])cc1)Nc1ccccn1`, the displacement is -10.4%.

With `COc1ccc(C(NC(C)=O)NC(C)=O)cc1OC`, the displacement was determined as 6.3%. Take `CC(C)c1ccc(C2OC3(C(=O)c4ccccc4C3=O)C3C(=O)N(c4ccc(Cl)c(Cl)c4)C(=O)C23)cc1` (configuration not stated): the displacement is 4.5%. On to `CN(C)c1ccc(CC2(CC(=O)c3ccccc3)C(=O)c3ccccc3C2=O)cc1`, for which the displacement is 1.8%. With `O=C(Nc1ccc(-c2nc3ccccc3s2)c(O)c1)c1ccc(-c2cccc([N+](=O)[O-])c2)o1` the figure was 6.1%; with `COc1ccc(-n2c(=O)c3c4c(sc3n3c(SCC(N)=O)nnc23)CCCC4)cc1`, 0.7%. With `CCOn1c(=O)c(-c2cccs2)[n+]([O-])c2ccccc21` the figure was 121%; with `Cc1ccc(N2C(=O)Cn3c2nc2c3c(=O)n(C)c(=O)n2C)cc1Cl`, -12.5%. For the compound `CN1CCN(CCOCCOc2ccccc2)CC1`, the displacement was -7.9%. `O=c1c2ccccc2nc(/C=C/c2cccc([N+](=O)[O-])c2)n1-c1cccc2ccccc12`: the displacement was 5%. Under `O=C(Nc1ccc(Cl)c(-c2nc3ccccc3o2)c1)c1cccc(F)c1` stands -5.1%; under `CCCC(=O)Nc1ccc(-c2nc3cc(C)c(C)cc3o2)cc1`, 14.7%.

In the case of `Cc1ccc(-c2nc3cc(Cl)ccc3o2)cc1NC(=O)c1ccc2ccccc2c1`, the displacement came to 128%. With `Cc1ccsc1/C=C1\SC(=S)N(c2c(C)n(C)n(-c3ccccc3)c2=O)C1=O` the figure was 6.6%; with `COc1ccccc1NC(=O)c1cc(-c2cccs2)nc2ccccc12`, -3.7%; with `Cc1ccc(-c2nc3ccccc3o2)cc1NC(=O)c1ccc2c(c1)OCCO2`, 45.1%. With `COc1ccc(/C=N/Nc2ncc(Br)cn2)cc1` the figure was -11.3%. With `Cc1cc(C)cc(N2C(=O)NC(=O)/C(=C\c3ccc(N(C)C)cc3)C2=O)c1` the figure was 127%; with `Oc1ccc2ccccc2c1C=Nc1ccc2oc(-c3ccccc3Br)nc2c1`, 120%; with `CC(O)c1cccc(NC(=O)c2nn3c(c2Cl)NC(c2ccco2)CC3C(F)(F)F)c1` (configuration not stated), -0.1%. With `COc1ccc(/C=C2\SC(=S)N(CC(=O)Nc3ncc(Cc4cccc([N+](=O)[O-])c4)s3)C2=O)cc1OC`, the displacement stood at 9.7%. Take `Cc1c(C(=O)NCCc2ccccc2)cccc1[N+](=O)[O-]`: the displacement turned out to be -8%. With `COc1ccc2ccccc2c1C=Nc1ccc(C)c(I)c1`, the displacement is -9.7%.

For the compound `C=CCN1C(=O)/C(=C\c2ccc(-c3cccc(Cl)c3)o2)SC1=S`, the displacement was 1.4%. In the case of `O=C(CCCC(=O)OCC(F)(F)C(F)F)Nc1nccs1`, the displacement was 9.8%. For the compound `CCOC(=O)C1=C(C)N=c2s/c(=C\c3ccc([N+](=O)[O-])cc3)c(=O)n2C1c1ccc(Cl)cc1` (configuration not stated), the displacement was found to be 9.2%. With `O=C(NCc1ccccc1)C(O)(c1ccc(F)cc1)c1ccc(F)cc1` the figure was -12.1%; with `CC1CN(CC(O)COc2ccc3ccccc3c2)CC(C)O1` (configuration not stated), 0.2%; with `O=C(CCCN1C(=O)/C(=C\c2cccs2)SC1=S)Nc1nc2ccccc2s1`, 12.7%. For the compound `COC(=O)c1cc(Nc2nc3ccccc3nc2NS(=O)(=O)c2ccccc2)ccc1Cl`, the displacement amounted to 158%. Consider `COc1ccc(-n2nc3cc(C)c(NC(=O)c4ccco4)cc3n2)cc1`, for which the displacement was 5.1%. `O=Cc1cn(-c2ccccc2)nc1-c1ccc(Cl)cc1`: the displacement was found to be 7.5%. Under `O=C(Nc1sc2c(c1C(=O)N1CCCCC1)CCCCC2)c1ccc([N+](=O)[O-])cc1` stands -2.1%. With `Cc1csc(-c2cc3ccc(O)c(CN4CC5(C)CC4CC(C)(C)C5)c3oc2=O)n1` (configuration not stated) the figure was 138%; with `COc1ccc(C(=O)/C=C/c2ccc(/C=C/C(=O)c3ccc(OC)cc3)cc2)cc1`, 19.1%. With `O=C(O)c1ccc(-c2ccc(/C=C3/SC(=O)N(c4ccccc4)C3=O)o2)cc1` the figure was 27.7%; with `CN1CCN(Cc2c(O)ccc3cc(-c4ccccn4)c(=O)oc23)CC1`, 25.9%; with `CC(=O)NC1=NC(=O)/C(=C\c2ccc3c(c2)OCO3)S1`, 130%.

Consider `O=C1NC(=O)N(c2ccc(Br)cc2)C(=O)/C1=C/c1ccco1`, for which the displacement came to 30.1%. With `N#C/C(=C\c1ccc(-c2cccc([N+](=O)[O-])c2)o1)C(=O)N1CCOCC1`, the displacement was -3.5%. With `O=C1NC(=S)N(c2ccccc2)C(=O)/C1=C/c1ccc(-c2ccc([N+](=O)[O-])cc2)o1` the figure was -1.5%. Consider `O=c1[nH]c(=O)n(-c2cccc(Cl)c2)c(O)c1C=NCCCn1ccnc1`, for which the displacement turned out to be 142%.

In the case of `Cc1ccccc1NC(=O)CCCN1C(=O)/C(=C/c2cccc3c2OCO3)SC1=S`, the displacement came out at 94.9%. With `CCC1=NN2C(=N)/C(=C/c3ccc(-c4ccc(C(=O)O)cc4)o3)C(=O)N=C2S1` the figure was 44.1%; with `O=C(/C=C/c1ccc([N+](=O)[O-])cc1)C1C(=O)c2ccccc2C1=O`, -6.3%. Consider `N=C(SC1CC(=O)N(c2cccc3ccccc23)C1=O)N1N=C(c2cccs2)CC1c1ccc(Br)cc1` (configuration not stated), for which the displacement turned out to be 85.7%. Turning to `Oc1ccccc1C=Nc1ccc2c(c1)ncn2-c1ccccc1`, the displacement was determined as 15.5%. `Clc1ccccc1-c1nnc(-c2ccc(-c3ccccc3)cc2)o1`: the displacement is 5.2%.

Regarding `CC(C)(C)NC(=O)c1ccccc1N(Cc1ccccc1)S(=O)(=O)c1ccccc1`, the displacement came out at -1.7%.

`Cc1ccc(C(=O)NNC(=O)c2ccc3ccccc3c2O)cc1`: the displacement worked out at 20.5%. As for `COC(=O)c1cccc(-n2c(C)cc(/C=C3\SC(NC(C)=O)=NC3=O)c2C)c1`, the displacement is 1.1%. In the case of `O=C1C(=O)N(c2cccc(Br)c2)C(c2ccccc2)/C1=C(/O)c1ccccc1` (configuration not stated), the displacement is 12%. With `CCOc1ccc(C2=C/C(=C/c3ccc(OC)c(OC)c3)C(=O)O2)cc1` the figure was 34.8%; with `CCOc1ccc(N2C(=O)NC(=O)/C(=C\c3ccc(-c4ccc([N+](=O)[O-])cc4OC)o3)C2=O)cc1`, 23%.

Consider `CC(C)(CNC(=O)c1cccnc1)CNC(=O)c1cccnc1`, for which the displacement was 7.9%.

As to `Cc1cc(C)c2nc3s/c(=C\c4ccc([N+](=O)[O-])cc4)c(=O)n3c2c1`, the displacement was -6.3%. Under `CCC1=NN2C(=N)/C(=C/c3ccc(-c4ccc([N+](=O)[O-])cc4C)o3)C(=O)N=C2S1` stands 14%; under `Cc1ccc(C2/C(=C(\O)c3ccccc3)C(=O)C(=O)N2CCCC(=O)O)cc1` (configuration not stated), 1.4%; under `CCOC(=O)C1CCN(S(=O)(=O)c2ccc(F)cc2)CC1`, -8%. For `O=C(/C=C/c1ccc(-c2cccc([N+](=O)[O-])c2)o1)Nc1ccc(Cl)cc1`, the displacement came to 4.5%. On to `Clc1ccc(-c2noc(-c3ccc(Cl)cc3Cl)n2)cc1`, for which the displacement came out at 4.3%. Take `Cc1cccc(N2CCN(C3=NC(=O)/C(=C/c4ccc(-c5cccc([N+](=O)[O-])c5)o4)S3)CC2)c1`: the displacement came out at 9.8%.

Take `COc1ccc(C(=O)N2CCN(C3C4CC5CC(C4)CC3C5)CC2)cc1OC` (configuration not stated): the displacement was found to be -6.5%. With `N#C/C(=C\c1ccc(-c2ccc(Cl)c(Cl)c2)o1)C(N)=O` the figure was 7.8%; with `O=[N+]([O-])c1ccccc1N[C@H]1O[C@H](CO)[C@@H](O)[C@@H]1O`, 6%. Under `COc1ccccc1CC(=O)N1CCN(c2ccc([N+](=O)[O-])cc2)CC1` stands 11.9%; under `O=C(O)c1cccc(NC2=C(Cl)C(=O)N(c3ccc(Cl)cc3)C2=O)c1`, 32%; under `COc1cc(C=O)ccc1Oc1ccc([N+](=O)[O-])cc1`, 5%. Under `COc1ccc(Cl)cc1NC(=O)c1cccc(F)c1` stands -13.8%. As to `Cc1csc(/C(C#N)=C/c2sccc2C)n1`, the displacement was -12%. With `O=c1[nH]c(=O)n(Cc2ccc(F)cc2)c(O)c1/C=C1\C=Nc2ccccc21` the figure was 51.3%; with `CCOC(=O)COc1cc(Br)c(/C=c2\sc3nc4ccccc4n3c2=O)cc1OC`, 11.1%; with `COc1ccc(CC(=O)Nc2ccc(Cl)c(C(F)(F)F)c2)cc1OC`, 6.1%. On to `CCN(CC)c1ccc(N2C(=O)/C(=C/C=C/c3ccccc3)SC2=S)cc1`, for which the displacement came to -4.2%. In the case of `CN(C)Cc1c(O)ccc2cc(-c3nc4ccccc4s3)c(=O)oc12`, the displacement was 110%. For the compound `CCOC(=O)c1c(-c2ccccc2)csc1NC(=O)c1ccc(C)cc1`, the displacement was determined as -5.7%. With `CCOC(=O)CN1C(c2ccccc2OC)Nc2ccc(Br)cc2C1c1ccccc1` (configuration not stated) the figure was 15.6%; with `COc1c(Cl)cc(Cl)cc1/C=C1\SC(NC(C)=O)=NC1=O`, 74.7%. With `COc1ccc(C2C(C(=O)c3cccs3)=C(O)C(=O)N2c2nncs2)cc1OC` (configuration not stated), the displacement amounted to 84.6%. Turning to `O=C1c2ccc3c4c(ccc(c24)C(=O)N1Cc1ccco1)CC3`, the displacement turned out to be 9.5%. For the compound `O=C(CSc1nc2sc3c(c2c(=O)[nH]1)CCCC3)NCc1ccccn1`, the displacement is -0.6%. In the case of `CCOc1cc(/C=C2\C=C(c3ccc(C)cc3)OC2=O)ccc1OC(C)=O`, the displacement turned out to be 111%. For `CCOc1ccc(NC2=C(Cl)C(=O)N(c3ccc(Br)cc3)C2=O)cc1`, the displacement was -4.8%.

Turning to `Nc1ccc2nc(SCC(=O)Nc3cccc(C(F)(F)F)c3)sc2c1`, the displacement turned out to be -3.3%. Consider `COC(=O)CCN1C(=O)/C(=C\c2cc(Br)c(O)c(OC)c2)SC1=S`, for which the displacement was determined as 53.8%. As for `O=c1/c(=C\c2ccc(OS(=O)(=O)c3cccc([N+](=O)[O-])c3)cc2)sc2nc3ccccc3n12`, the displacement is -6.5%.

As for `C#CCOc1c(Br)cc(/C=C2\C(=O)NC(=O)N(c3ccc(Cl)cc3)C2=O)cc1OC`, the displacement was -0.6%. With `O=C(O)c1cccc2c1NC(c1ccccc1Br)C1CC=CC21` (configuration not stated) the figure was 132%; with `Cc1c(Cl)cccc1-c1ccc(/C=C/c2cc(C(F)(F)F)[nH]c(=O)n2)o1`, -60.9%. With `COc1cc(/C=N\n2nnnc2N)ccc1OCc1ccc(F)cc1` the figure was 10.6%; with `Cc1ccc(CN2CCN(N=Cc3c(O)ccc4ccccc34)CC2)c(C)c1`, 0.3%; with `COc1ccc(CC(=O)Nc2ccc(Br)c(C)c2)cc1`, 7.5%. As to `O=C1N=C(N=Nc2c(O)[nH]c3ccccc23)S/C1=C/c1ccc(Br)cc1`, the displacement was 8.9%.

With `N/C(Cc1cccc2ccccc12)=N\OC(=O)c1ccc(F)cc1`, the displacement was found to be 31.7%. With `Cc1ccc(CNS(=O)(=O)c2ccccc2[N+](=O)[O-])cc1`, the displacement was determined as 5.2%. On to `COc1ccc(NC(=O)CCCOc2ccccc2)c(OC)c1`, for which the displacement worked out at -3.2%. With `CCOC(=O)C1=C(O)CSC1=Nc1ccc(Cl)cc1` the figure was -6.7%; with `CCCc1c(C)nc2c(Cl)cccc2c1SCC(=O)O`, -1.7%; with `Cc1ccc(/C=C(\C#N)c2nc(-c3cccc(Br)c3)cs2)o1`, 164%. With `CCOn1c(=O)c(-c2ccccc2)[n+]([O-])c2ccccc21`, the displacement came out at 18.9%. Under `O=C1/C(=C\c2ccc(N3N=C(c4ccccc4)CC3c3ccccc3)cc2)SC(=S)N1C1CCS(=O)(=O)C1` (configuration not stated) stands -14.9%; under `C=CCN1C(=O)/C(=C\c2cc(Cl)ccc2OCc2ccccc2F)SC1=S`, 60.2%; under `COc1cc(C=O)ccc1OC(C)c1ccccc1` (configuration not stated), 1.1%. Under `CCOC(=O)C1=C(C)N=c2s/c(=C\c3ccc4c(c3)OCO4)c(=O)n2C1c1ccc2c(c1)OCO2` (configuration not stated) stands 3.5%. With `COc1cc(/C=C2/SC(=S)N(c3c(C)n(C)n(-c4ccccc4)c3=O)C2=O)c([N+](=O)[O-])cc1OC` the figure was 61.3%; with `COc1cc(/C=C2/C(=O)NC(=O)N(c3ccccc3C)C2=O)ccc1OCCOc1ccccc1`, 69.3%; with `COc1cc(/C=C(/C#N)c2nc3ccccc3[nH]2)c([N+](=O)[O-])cc1OCCC(C)C`, 69.6%.

For the origin of these results see PubChem BioAssay AID1240 (Sanford-Burnham Center for Chemical Genomics, 2008).
